According to PubChem BioAssay (NCATS):
Where “and” joins values, the source holds several entries; their conditions need not be identical. Equal entries are not always repeated. Records with an inconclusive call do not appear. Entries that show only a call come without a potency. A structure can be active in one record and inactive in another. Calls of active or inactive are those of the source. Unless noted, the call rests on the fitted dose curve; in most records, active means well fitted curve in the direction sought with a large enough effect; inconclusive means small, poorly fitted or top-dose-only effect, or another doubt; inactive means no such curve, though single readings can be large; an effect the other way counts as inactive or inconclusive.

Assays:
[1] = target: Cytochrome P450 2C19 (Homo sapiens) (UniProt P33261); experiment: qHTS Assay for Inhibitors and Substrates of Cytochrome P450 2C19 (AID 899); further: nearly all actives have a fitted effect of over 60% in size; further: potency means the concentration at half of the fitted maximal effect
Chain of Cytochrome P450 2C19 (Homo sapiens) (P33261 whole entry, looked up): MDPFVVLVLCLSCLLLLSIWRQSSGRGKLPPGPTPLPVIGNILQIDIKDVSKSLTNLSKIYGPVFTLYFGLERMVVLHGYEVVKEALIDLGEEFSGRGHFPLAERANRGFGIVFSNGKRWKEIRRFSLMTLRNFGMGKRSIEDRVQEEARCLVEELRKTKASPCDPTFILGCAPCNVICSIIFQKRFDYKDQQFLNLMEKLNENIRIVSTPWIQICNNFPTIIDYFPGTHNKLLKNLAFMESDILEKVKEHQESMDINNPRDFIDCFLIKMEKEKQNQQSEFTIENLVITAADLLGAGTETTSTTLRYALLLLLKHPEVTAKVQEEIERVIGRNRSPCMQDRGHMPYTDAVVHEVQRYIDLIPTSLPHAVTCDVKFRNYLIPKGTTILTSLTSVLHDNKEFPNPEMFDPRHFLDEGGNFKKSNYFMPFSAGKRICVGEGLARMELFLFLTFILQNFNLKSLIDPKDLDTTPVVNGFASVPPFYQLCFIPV
Summary of the method: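 5 nM human CYP2C19 with 10uM Luciferin-H EGE (at KM) in 50mM KPO4, compound preincubated 10 min at 37C, then NADPH regeneration for 60 min at 37C. Luciferin read by luminescence after detection reagent; normalized to 57uM ketoconazole as full inhibition.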

[2] = qHTS Assay for Identification of Small Molecule Agonists for Thrombopoietin (TPO) Signaling Pathway (AID 917)
Summary of the method: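 Activators of TPO signaling were sought in murine Ba/F3 cells transfected with the human receptor, using a luciferase gene driven by the Glycoprotein IIb promoter; 24-hr compound exposure at 37 C alongside 26 pM TPO, in IL-3-free medium.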

[3] = target: Pyruvate kinase (Leishmania mexicana) (UniProt Q27686); experiment: qHTS Validation Assay for Inhibitors of Leishmania Mexicana Pyruvate Kinase (AID 945)
Chain of Pyruvate kinase (Leishmania mexicana) (Q27686 2-499 E452W): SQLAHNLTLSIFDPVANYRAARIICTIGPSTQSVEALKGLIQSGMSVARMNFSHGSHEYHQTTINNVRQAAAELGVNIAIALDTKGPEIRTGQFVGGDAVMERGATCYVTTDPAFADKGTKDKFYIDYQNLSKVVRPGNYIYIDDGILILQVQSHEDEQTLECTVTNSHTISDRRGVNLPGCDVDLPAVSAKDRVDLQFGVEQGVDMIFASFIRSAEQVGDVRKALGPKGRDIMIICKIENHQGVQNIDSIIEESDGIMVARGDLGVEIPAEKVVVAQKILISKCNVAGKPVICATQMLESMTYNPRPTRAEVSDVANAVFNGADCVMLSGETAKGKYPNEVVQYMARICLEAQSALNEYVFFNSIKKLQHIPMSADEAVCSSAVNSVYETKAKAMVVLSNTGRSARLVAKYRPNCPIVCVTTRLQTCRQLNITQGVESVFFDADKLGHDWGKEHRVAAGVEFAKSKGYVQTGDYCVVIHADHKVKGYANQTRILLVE
Summary of the method: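 Eight-point qHTS titrations; enzyme 0.2 nM LmPYK (E451W mutant); substrates 0.5 mM PEP, 0.1 mM ADP; 7 mM MgCl2; 1 h room temperature; PKLight luminescence normalized to neutral control.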

[4] = Cell Viability - LYMP2-001 (AID 921);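 further: series mostly up to about 92 µM; cells exposed to compound for 24 h at 37 °C; nearly all actives have a fitted effect of over 70% in size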
Summary of the method: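 CellTiter-Glo luminescence (intracellular ATP) after 24 hr compound exposure at 37 C, 2500 lymphoblastoid cells/well in complete medium. AC50 fitted with standard Hill equation; tetraoctylammonium bromide positive control.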

[5] = target: Muscarinic acetylcholine receptor M1 (Rattus norvegicus) (UniProt P08482); experiment: qHTS Assay for Antagonists of Acetylcholine Muscarinic M1 Receptor: Measurement of IP-One Response (AID 944); further: nearly all actives have a fitted effect of over 75% in size
Chain of Muscarinic acetylcholine receptor M1 (Rattus norvegicus) (P08482 whole entry, looked up): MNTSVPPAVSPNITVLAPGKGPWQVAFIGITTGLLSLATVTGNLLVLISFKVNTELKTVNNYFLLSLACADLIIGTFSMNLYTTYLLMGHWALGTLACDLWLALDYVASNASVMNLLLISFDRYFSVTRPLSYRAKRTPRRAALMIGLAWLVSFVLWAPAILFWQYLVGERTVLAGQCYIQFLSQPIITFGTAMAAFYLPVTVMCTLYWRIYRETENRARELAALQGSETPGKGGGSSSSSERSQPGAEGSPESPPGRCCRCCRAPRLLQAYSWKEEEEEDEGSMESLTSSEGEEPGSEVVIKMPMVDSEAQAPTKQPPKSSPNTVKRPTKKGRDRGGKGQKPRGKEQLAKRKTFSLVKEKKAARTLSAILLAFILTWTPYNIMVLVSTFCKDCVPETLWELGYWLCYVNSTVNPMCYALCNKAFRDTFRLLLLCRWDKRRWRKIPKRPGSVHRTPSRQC
Summary of the method: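 CHO cells stably expressing rat M1, pretreated 10 min with compound, then stimulated 30 min with carbachol at EC80 (200 nM) in LiCl-containing buffer pH 7.4; IP1 accumulation read by HTRF competition (665/620 nm).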

[6] = Confirmation and Secondary Assay for Modulators of Hemoglobin Beta Chain Splicing at IVS2 654 locus (AID 910);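 further: HeLa cells stably carrying EGFP split by mutant beta-globin IVS2-654 intron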
Summary of the method: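 HeLa cells stably expressing EGFP interrupted by β-globin IVS2-654 intron, seeded overnight in Opti-MEM/2% FCS, then treated 2 days at 37 °C. Restored splicing read as total peak GFP intensity per well by laser scanning cytometry (488 nm excitation, 500–520 nm emission); 500 nM antisense PNA as control.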

[7] = Confirmation and Secondary Assay for Modulators of Hemoglobin Beta Chain Splicing at IVS2 705 locus (AID 930);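 further: HeLa cells stably expressing the EGFP-705 splicing reporter; GFP fluorescence per well restored by corrected splicing of the IVS2-705 intron in EGFP; series mostly up to about 46 µM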
Summary of the method: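 HeLa IVS2-705 EGFP reporter cells, 500/well, compound 2 d at 37C; correct splicing yields fluorescent EGFP. Control: 500 nM antisense PNA. Read-out: total peak GFP intensity.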

[8] = qHTS Assay for Identification of Small Molecule Antagonists for Thrombopoietin (TPO) Signaling Pathway (AID 918); conditions: TPO-dependent cell signaling reporter, antagonist mode; further: potency means the concentration at half of the fitted maximal effect; nearly all actives have a fitted effect of over 60% in size
Method: NIH Molecular Libraries Screening Centers Network [MLSCN]
NIH Chemical Genomics Center [NCGC]
The thrombopoietin (TPO) signaling pathway was assayed in murine Ba/F3 cells stably transfected with the human TPO receptor and a luciferase reporter gene controlled by the Glycoprotein IIb promoter (provided by Axxam). BaF3 cells are an IL-3-dependent pro B cell line that upon TPO stimulation, undergo cell division and induce the megakaryocyte marker, Glycoprotein IIb. The assay was screened at the EC50 of TPO (26 pM) to identify inhibitors of the pathway.
NCGC Assay Protocol Summary:
Cells were maintained at 37 C and 5% CO2in RPMI with 10% fetal bovine serum, 0.5 ng/mL murine IL-3, 100U/ml penicillin and 100 ug/ml streptomycin. Prior to plating, cells were incubated overnight in medium without IL-3. Cells were plated at 250 cells/5uL/well into white solid 1536-well plates, 23 nL of compounds were delivered by a pin tool, and 1 uL of TPO (26 pM final concentration in IL-3 deficient medium) was added. Following 24 hrs of incubation at 37 C and 5% CO2, 4 uL of Steadylite detector mix (PerkinElmer) was added, the plates incubated at room temperature for 10 min and luminescence was measured for 10 s and 2X binning by a ViewLux detector (Perkin Elmer).

[9] = target: Muscarinic acetylcholine receptor M1 (Rattus norvegicus) (UniProt P08482); experiment: qHTS Assay for Antagonists of Acetylcholine Muscarinic M1 Receptor: Kinetic Measurement of Intracellular Calcium Response (AID 943); further: series mostly up to about 35 µM; nearly all actives have a fitted effect of over 75% in size
Summary of the method: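 CHO cells expressing rat M1 receptor, Fluo-4 loaded, preincubated 10 min with compound, then stimulated with EC80 carbachol (100 nM final). Kinetic calcium fluorescence over 4 min; response taken as peak over basal signal.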

[10] = qHTS Assay for Identification of Small Molecule Agonists for Hypoxia Response Element Signaling Pathway (AID 914; active means well fitted activation curve with a large enough effect in the signal ratio, with a control signal flat, not every such curve was filed as active; the % refers to the signal ratio); conditions: ME-180 (cervical carcinoma) HRE-bla reporter, beta-lactamase ratio, CoCl2, 17 h; stronger effect = higher value
Summary of the method: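 HRE-bla ME-180 assay for agonist-like enhancement of an EC50 CoCl2 stimulus: 17 h at 37 degrees Celsius, CCF4 for 2.5 h, ratiometric 460/530 nm signal converted to %Activity and fitted to AC50.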

SMILES: COc1nc(C)nc(Cl)c1NC1=NCCN1
- Potency [1]: inactive
- Potency [2]: inactive
- Potency [3]: inactive

SMILES: N[C@@H](Cc1c[nH]c2ccc(O)cc12)C(=O)O
- Potency [1]: inactive
- Potency [2]: inactive
- outcome [4]: inactive
- Potency [5]: inactive
- Potency [3]: inactive

SMILES: NC12CC3CC(CC(C3)C1)C2
- Potency [6]: inactive
- Potency [2]: inactive
- outcome [7]: inactive

SMILES: COC(=O)Nc1nc2ccc(C(=O)c3cccs3)cc2[nH]1
- Potency [1]: inactive
- Potency [6]: inactive
- outcome [7]: inactive
- Potency [3]: inactive

SMILES: Clc1ccc2c(c1)C(N1CCNCC1)=Nc1ccccc1O2
- Potency [1]: inactive
- Potency [6]: inactive
- Potency [8]: 10 µM (active)
- outcome [7]: inactive
- Potency [3]: inactive

SMILES: Cn1cnc2c1c(=O)[nH]c(=O)n2C
- Potency [6]: inactive
- Potency [2]: inactive
- outcome [7]: inactive
- Potency [5]: inactive
- Potency [3]: inactive

SMILES: CCC1(c2ccccc2)C(=O)NCNC1=O
- Potency [1]: inactive
- Potency [6]: inactive
- Potency [2]: inactive
- outcome [4]: inactive
- outcome [7]: inactive

SMILES: Cc1cc(C(C)(C)C)c(O)c(C)c1CC1=NCCN1
- Potency [1]: inactive
- Potency [6]: inactive
- Potency [2]: inactive
- outcome [7]: inactive
- Potency [3]: inactive

SMILES: NCCc1cnc[nH]1
- Potency [6]: inactive
- Potency [2]: inactive
- outcome [7]: inactive
- Potency [9]: inactive
- Potency [5]: inactive
- Potency [3]: inactive

SMILES: Cn1c(=O)c2c(ncn2C)n(C)c1=O
- Potency [1]: inactive
- Potency [6]: inactive
- activation [10]: -1.38% (inactive)
- Potency [2]: inactive
- outcome [4]: inactive
- outcome [7]: inactive
- Potency [5]: inactive

SMILES: Cn1c(=O)c2[nH]cnc2n(C)c1=O
- Potency [6]: inactive
- Potency [2]: inactive
- outcome [4]: inactive
- outcome [7]: inactive

SMILES: CN1C(C(=O)Nc2ccccn2)=C(O)c2ccccc2S1(=O)=O
- Potency [1]: inactive and 6.31 µM (active)
- Potency [6]: inactive
- Potency [2]: inactive
- outcome [7]: inactive
- Potency [3]: inactive

SMILES: O=C(C1CCCCC1)N1CC(=O)N2CCc3ccccc3C2C1 (stereo not given)
- Potency [6]: inactive
- Potency [2]: inactive
- outcome [7]: inactive

SMILES: COc1ccccc1OCCNCC(O)COc1cccc2[nH]c3ccccc3c12 (stereo not given)
- Potency [6]: inactive
- outcome [7]: inactive

SMILES: COc1cc2nc(N(C)CCCNC(=O)C3CCCO3)nc(N)c2cc1OC (stereo not given)
- Potency [6]: inactive
- outcome [7]: inactive

SMILES: CC(COc1ccccc1)N(CCCl)Cc1ccccc1 (stereo not given)
- Potency [6]: inactive
- outcome [7]: inactive

SMILES: NCCCCCC(=O)O
- Potency [6]: inactive
- Potency [2]: inactive
- outcome [7]: inactive
- Potency [3]: inactive
